This note sets out measurements from PubChem BioAssay AID449748 (Broad Institute, 2010).

Among all 2,200 compounds or so, about 2,200 (100%) were called active. So high a share suggests a set chosen from earlier hits. This is one part of the list. Entries with a potency or affinity are not part of this list. Records with an inconclusive call do not appear. How the calls were made is not given here.

The assay is described as follows: PubChem AID 449748. To be noted: cancer stem cell-like cells viability, luminescence; series mostly up to 19.5 µM.
Regarding `CSc1ccccc1C(=O)Nc1cc(C)ccc1C`, the call was inactive.
